PrP UTR inh – inhibition of PrP 5' UTR reporter expression | cell-based PrP 5' UTR mRNA reporter, plate reader | AID 488862 | 0.35% of 340,000 active | inhibition, % (concentration not given with the values); in the data active = inhibition above about 52%; note: 0 = median of the neutral control wells
PriA SSB inh – inhibitors of Klebsiella pneumoniae PriA binding to SSB C-terminal tail. AlphaScreen SSBct-PriA binding, biotinylated peptide. inhibition, % at 33 µM. 0.6% of 430,000 active. AID 1272365; in the data active = inhibition mostly above about 37%, no sharp cut-off; inactive = mostly below about 20%;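 note: plate controls were negative control peptide for no effect and reference peptide for full effect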
BH1578 lux ind – inducers of Vibrio cholerae quorum light production without autoinducers. V. cholerae BH1578 lux reporter, luminescence, 6 h. activation, % at 18.7 µM. 0.16% of 350,000 active; in the data active = activation mostly above about 9.7%, no sharp cut-off
PrPC TRFRET – inhibitors of human cell surface prion protein PrPC | P04156 | TR-FRET read-out | 0.43% of 370,000 active | inhibition, % at 13.8 µM; in the data active = inhibition above about 24%; note: 0% = median of the test wells and 100% = reference compound wells
PfHsp40 rescue – compounds rescuing yeast from Plasmodium falciparum HSP40 toxicity | S. cerevisiae expressing PfHsp40, growth rescue, ATP luminescence | growth rescue, % at 12.5 µM | 0.68% of 340,000 active | AID 504582; in the data active = growth rescue above about 28%, passing the limit was not always enough;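 note: yeast W303a lacking pdr1 and pdr3 grown in galactose medium; growth measured after three days at 30 °C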
3CLpro inhibitor – SARS-CoV 3CLpro protease inhibition | P0C6X7 | recombinant SARS-CoV 3CLpro, quenched FRET peptide cleavage | inhibition, % at 6 µM | 0.14% of 290,000 active | AID 1706; in the data active = inhibition above about 12%
PrPC TRFRET cf – cell surface PrPC inhibition, TR-FRET confirmation. cell surface PrPC level. AID 743200. inhibition, % at 13.8 µM. shares compounds with PrPC TRFRET. 65% of 1,500 active; in the data active = inhibition above about 25%
LD9 cytotox – counter-screen for PrPc inhibitors: cytotoxicity in LD9 cells. shares compounds with PrPC TRFRET. 29% of 1,500 active. inhibition, % at 13.8 µM. luminescence viability. AID 743201; in the data active = inhibition above about 9.5%
Starred values were filed as active, the others as inactive. Most compounds without a hit are left out; they make up all but 1.6% or so of the library.

Results for COc1ccc2c(c1)CCC1(C)CC(=O)C(Br)=C21 (stereo unspecified) ?
BH1578 lux ind: inactive; PrPC TRFRET: 42*; PrPC TRFRET cf: 68*; LD9 cytotox: -4

How did CC(C)[C@H](NC(=O)OC(C)(C)C)c1nnc(S(=O)(=O)Cc2c(F)cccc2Cl)o1 do in these assays?
PrP UTR inh: -20; PriA SSB inh: -5; BH1578 lux ind: 0; PrPC TRFRET: 30*; PfHsp40 rescue: -2; PrPC TRFRET cf: 28*; LD9 cytotox: 66*

Results for CCCc1ccc(C(=O)NNc2cc(Cl)ccc2Cl)cc1 ?
PrP UTR inh: -4; PriA SSB inh: -5; BH1578 lux ind: inactive; PrPC TRFRET: 25*; PfHsp40 rescue: 14; 3CLpro inhibitor: 4; PrPC TRFRET cf: 27*; LD9 cytotox: 5

What do the screens show for `Cc1cc(NC(=O)CCC(=O)N(c2ccccc2)C(C(=O)NC2CCCC2)c2ccccc2)no1` (stereo unspecified)?
PrP UTR inh: -17; PriA SSB inh: -3; BH1578 lux ind: inactive; PrPC TRFRET: 35*; PfHsp40 rescue: -1; 3CLpro inhibitor: 2; PrPC TRFRET cf: 52*; LD9 cytotox: -3

Results for COC(=O)c1ccc(NC(=O)c2nc(S(=O)(=O)Cc3cccc(C)c3)ncc2Cl)cc1 ?
PrP UTR inh: -4; PriA SSB inh: -10; BH1578 lux ind: 0; PrPC TRFRET: 84*; PfHsp40 rescue: -2; 3CLpro inhibitor: 6; PrPC TRFRET cf: 46*; LD9 cytotox: 96*

What do the screens show for `Cc1ccc(-n2ccc(-c3nn(-c4ccccc4)ccc3=O)n2)cc1`?
PrP UTR inh: -16; PriA SSB inh: 5; BH1578 lux ind: -1; PrPC TRFRET: 4; PfHsp40 rescue: -1; 3CLpro inhibitor: 4

Results for O=C(CSc1nc2[nH]ncc2c(=O)[nH]1)Nc1cccc(Cl)c1 ?
PrP UTR inh: 2; PriA SSB inh: -13; BH1578 lux ind: -1; PrPC TRFRET: -8; PfHsp40 rescue: 1

What do the screens show for `COc1nn(C)cc1C(=O)NCC[C@H](O)c1cc(C)oc1C`?
PriA SSB inh: -9

Results for Cc1cc2ccccc2n1CCNC(=O)COc1ccccc1 ?
PrP UTR inh: -19; PriA SSB inh: 49*; BH1578 lux ind: inactive; PrPC TRFRET: 42*; PfHsp40 rescue: 1; PrPC TRFRET cf: 37*; LD9 cytotox: -1

What do the screens show for `CCOCc1c(C(=O)Nc2cc(OCC)c(N3CCOCC3)cc2OCC)oc2ccccc12`?
PrP UTR inh: -16; PriA SSB inh: 15; BH1578 lux ind: inactive; PrPC TRFRET: -1; PfHsp40 rescue: 0; 3CLpro inhibitor: -1

How did Cc1ccc(-n2ncc3c(N4CCc5ccccc54)ncnc32)cc1Cl do in these assays?
PriA SSB inh: -9

How did CCC1Nc2ncnc(N3CCc4ccccc4C3)c2N(Cc2ccc(Cl)cc2)C1=O (stereo unspecified) do in these assays?
PrP UTR inh: 3; PriA SSB inh: -1; BH1578 lux ind: -1; PrPC TRFRET: -2; PfHsp40 rescue: 1

How did COc1ccc(NC(=O)c2ccc(C(=O)Nc3ccc(OC)cc3OC)cc2)c(OC)c1 do in these assays?
PrP UTR inh: -112; PriA SSB inh: -4; BH1578 lux ind: 0; PrPC TRFRET: -1; PfHsp40 rescue: 0; 3CLpro inhibitor: 2

How did CC(C)c1nc(SCC(=O)Nc2ccc(N3CCOCC3)cc2)c2ccccc2n1 do in these assays?
PrP UTR inh: -5; PriA SSB inh: -3; BH1578 lux ind: -1; PrPC TRFRET: 33*; PfHsp40 rescue: 25*; 3CLpro inhibitor: 5; PrPC TRFRET cf: 52*; LD9 cytotox: -2

How did COc1cccc2c(=O)c(C(=O)NCCc3ccccc3)c[nH]c12 do in these assays?
PrP UTR inh: -41; PriA SSB inh: -7; BH1578 lux ind: inactive; PrPC TRFRET: 25*; PfHsp40 rescue: 1; PrPC TRFRET cf: 12; LD9 cytotox: -4

What do the screens show for `Cc1cc(Br)cn2c(Cc3cccc(Cl)c3)c(-c3ccco3)nc12`?
PrPC TRFRET: 37*; PrPC TRFRET cf: 56*; LD9 cytotox: -1

Results for CCCn1nnnc1NCc1ccc(F)cc1 ?
PrP UTR inh: -29; PriA SSB inh: 5; BH1578 lux ind: inactive; PrPC TRFRET: 8; PfHsp40 rescue: -2; 3CLpro inhibitor: -2

Results for O=C(NC1CCCC1)C(c1ccncc1)N(Cc1ccccc1)C(=O)c1ccc(-c2ccccc2)[nH]1 (stereo unspecified) ?
PrP UTR inh: -13; PriA SSB inh: 27; BH1578 lux ind: 0; PrPC TRFRET: 26*; PfHsp40 rescue: 0; 3CLpro inhibitor: 7; PrPC TRFRET cf: 18; LD9 cytotox: -9

What do the screens show for `O=C(CN1C(=O)c2ccccc2C1=O)Nc1nnc(-c2cc(Cl)ccc2Cl)o1`?
PriA SSB inh: -5

How did CC(C)c1ccccc1-n1c(SCC(=O)N2CCc3ccccc3C2)nc2ccccc2c1=O do in these assays?
PrP UTR inh: -16; PriA SSB inh: 10; BH1578 lux ind: inactive; PrPC TRFRET: 34*; PfHsp40 rescue: 1; 3CLpro inhibitor: 4; PrPC TRFRET cf: 36*; LD9 cytotox: 35*

What do the screens show for `CCCOc1ccc(CCC(=O)N2CCC(S(=O)(=O)CC(C)C)CC2)cc1`?
PriA SSB inh: -12

Results for COc1ccc(-c2cnnn2-c2ccc(NC(=O)c3ccc(S(=O)(=O)N4CCCCC4)cc3)cc2)cc1OC ?
PrP UTR inh: 4; PriA SSB inh: -3; BH1578 lux ind: 0; PrPC TRFRET: 32*; PfHsp40 rescue: 0; 3CLpro inhibitor: 3; PrPC TRFRET cf: 19; LD9 cytotox: -13

What do the screens show for `CCOc1ccc(Nc2nc(NCC3CCCO3)c3ccccc3n2)cc1` (stereo unspecified)?
PrP UTR inh: -6; PriA SSB inh: 30; BH1578 lux ind: -1; PrPC TRFRET: 34*; PfHsp40 rescue: 10; 3CLpro inhibitor: 2; PrPC TRFRET cf: 30*; LD9 cytotox: 32*

How did CC1(C)NC(=O)N(CCCCOc2ccc3ccccc3c2Cl)C1=O do in these assays?
PrP UTR inh: -30; PriA SSB inh: -15; BH1578 lux ind: -2; PrPC TRFRET: -3; PfHsp40 rescue: 0; 3CLpro inhibitor: 7

What do the screens show for `CCc1ccc(S(=O)(=O)Oc2c(Br)cc(Br)c3cccnc23)cc1`?
PriA SSB inh: -5

What do the screens show for `Cc1sc2ncnc(Sc3ccccc3C(=O)Nc3ccc(Br)cc3)c2c1C`?
PrP UTR inh: -25; PriA SSB inh: -8; BH1578 lux ind: 0; PrPC TRFRET: 25*; PfHsp40 rescue: 2; 3CLpro inhibitor: 2; PrPC TRFRET cf: 31*; LD9 cytotox: -3
